High-throughput results (PubChem)
JMJD2A Tudor inh: qHTS Assay for Inhibitors of JMJD2A-Tudor Domain. Lysine-specific demethylase 4A (Homo sapiens), O75164. AlphaScreen JMJD2A-Tudor / H3K4me3 peptide binding. Potency, µM (titrated, usually from 114 µM), most hits filed as inhibitors. 390,000 tested, 4.4% active. AID 504339, 2011; also: nearly all actives have a fitted effect of over 50% in size
HP1b binding inh: HTS for Inhibitors of HP1-beta Chromodomain Interactions with Methylated Histone Tails | AID 540317, 2011 | AlphaScreen HP1-beta / biotin-H3K9me3 peptide binding | 390,000 tested, 0.56% active | Chromobox protein homolog 1 (Homo sapiens), P83916 | Potency, µM (highest dose often 114 µM), usual class: inhibitors; also: nearly all actives have a fitted effect of over 70% in size
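AlphaScreen: HP1-beta (50 nM) preformed 30 min with biotin-H3(1-18)K9me3 peptide (50 nM) in PBS pH 7.4, 0.01% Tween-20. Compound added for 30 min at RT, then streptavidin donor/nickel chelate acceptor beads (10 ug/mL) for 30 min.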
G9a block: qHTS Assay for Inhibitors of Histone Lysine Methyltransferase G9a. G9a H3K9 monomethylation, AlphaScreen, 2 h. Potency, µM (titrated, usually from 102 µM), most hits filed as inhibitors. 350,000 tested, 8.8% active; also: nearly all actives have a fitted effect of over 75% in size
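Using a bead-based AlphaScreen, monomethylated H3K9 product from 2 h room-temperature reactions (G9a 20 nM, peptide 500 nM, SAM 20 uM) was detected with 0.5 ug/mL rabbit anti-H3K9me1 antibody.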
BAZ2B inh: qHTS Assay for Inhibitors of BAZ2B; AlphaScreen BAZ2B-H3K14Ac peptide displacement; Potency, µM (titrated, usually from 114 µM), actives largely listed as inhibitors; 360,000 tested, 4.4% active; AID 504333, 2011; also: nearly all actives have a fitted effect of over 60% in size
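Protein-peptide AlphaScreen: BAZ2B 50 nM, b-H3K14Ac 50 nM, 1x PBS pH 7.4 + 0.01% Tween-20. Preincubation 30 min RT; cpd 30 min RT (top 110 uM); beads 20 min RT, light-protected.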
L3MBTL1 inh: qHTS Assay for the Inhibitors of L3MBTL1; Lethal(3)malignant brain tumor-like protein 1 (Homo sapiens), Q9Y468; AlphaScreen L3MBTL1–H3K9me1 peptide binding; Potency, µM (doses to about 57.1 µM), actives largely listed as inhibitors; 230,000 tested, 0.66% active; AID 485360, 2010; also: nearly all actives have a fitted effect of over 60% in size
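L3MBTL1 (50 nM) pre-complexed 30 min with biotinylated H3(1-15)K9me1 peptide (75 nM), then compounds added for 30 min at room temperature; AlphaScreen streptavidin donor/nickel chelate acceptor beads (10 ug/mL final) read after 30 min dark incubation.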
Sfp inh: qHTS Assay for Inhibitors of Bacillus subtilis Sfp phosphopantetheinyl transferase (PPTase). Biochemical Sfp PPTase activity, qHTS. Potency, µM, hits mostly inhibitors. 310,000 tested, 3.5% active. AID 1490, 2009;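 also: the enzyme is Sfp with the accession as filed and its product quenches rhodamine fluorescence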
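Reaction rates are the 30-min fluorescence difference (ex 525, em 598 nm) in wells containing 15 nM Sfp, 5 uM rhodamine-CoA and 12.5 uM BHQ-2-YbbR at pH 7.6 with 10 mM MgCl2.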
Large screens that a line does not name were inactive; ! = not active in a repeat. Sampled rows, rich in hits. Any-hit rate of the full collection: about 12%. Calls follow the shape of the dose curve; as a rule, active = well fitted curve in the direction sought with a large enough effect; inconclusive = small, poorly fitted or top-dose-only effect, or another doubt; inactive = no such curve, though single readings can be large; an effect the other way counts as inactive or inconclusive.

CC(C)NC(=O)C1CCN(Cc2cccc(Oc3ccccc3)c2)CC1	JMJD2A Tudor inh 22µM, HP1b binding inh inconclusive, BAZ2B inh inconclusive (no result: G9a block)
CCN(CC)S(=O)(=O)c1cccc(NC(=O)c2ccc(C#N)cc2)c1	G9a block 20µM
CCOc1ccc(-n2c(O)cc(=O)[nH]c2=O)cc1	G9a block 71µM, Sfp inh inconclusive (no result: L3MBTL1 inh)
Cc1ccc2nc3c(c(C(=O)O)c2c1)CCC3	G9a block 50µM, L3MBTL1 inh inconclusive
CCOc1cc(N2CCOCC2)c(OCC)cc1NC(=O)Cc1cccc(OC)c1	JMJD2A Tudor inh inconclusive, G9a block 50.1µM, BAZ2B inh inconclusive
O=C(O)c1ccc(CSc2ncnc3c2cnn3Cc2ccccc2)cc1	none (no result: G9a block)
CCC(=O)N1c2ccccc2CC1C(=O)NCCc1cc(OC)c(OC)c(OC)c1 (configuration not stated)	none (no result: L3MBTL1 inh, Sfp inh)
COc1ccc(C(=O)Nc2ccc(N3CCOCC3)cc2)cc1S(=O)(=O)NC1CCCC1	G9a block 32µM
CCOc1cc(NC(=O)c2ccco2)c(OCC)cc1NC(=O)Cc1ccc(OC)c(OC)c1	none
CCOc1ccccc1NC(=O)CCc1c(C)nc2c(c(C)nn2-c2ccccc2)c1C	none (no result: L3MBTL1 inh, Sfp inh)
O=C(CN1C(=O)/C(=C/c2c(F)cccc2Cl)Oc2ccccc21)NCc1ccco1	Sfp inh 39.8µM (no result: JMJD2A Tudor inh, HP1b binding inh)
CC(C)c1nc2ccc(C(=O)NCCCN3CCN(c4cccc(Cl)c4)CC3)cc2o1	none (no result: L3MBTL1 inh, Sfp inh)
Cc1ccccc1Nc1ncnc2c1cnn2Cc1ccccc1	none
Nc1ccccc1Oc1ccccc1	none (no result: JMJD2A Tudor inh, HP1b binding inh, G9a block, BAZ2B inh, L3MBTL1 inh)
CC(C)c1ccc(S(=O)(=O)Nc2ccc(O)c(Sc3ncn[nH]3)c2)cc1	G9a block inconclusive (no result: L3MBTL1 inh)
CCc1ccc2c(CN(CC)Cc3nc4ccccc4c(=O)[nH]3)cc(=O)oc2c1	G9a block 3.5µM
Cc1cccc(Nc2ccc([N+](=O)[O-])cn2)c1	none (no result: G9a block)
COCCN(C(=O)CSc1nc(N)cc(=O)[nH]1)c1c(N)n(Cc2ccccc2)c(=O)[nH]c1=O	G9a block 50.1µM (no result: Sfp inh)
CC1(CCl)N([O-])C2=C(CCCC2)[N+]1=O (configuration not stated)	G9a block 32µM, BAZ2B inh 45µM, Sfp inh 35µM
CCc1ccc2[nH]c(=O)c(CN(Cc3ccc(OC)cc3)Cc3nnnn3CCOC)cc2c1	G9a block inconclusive, Sfp inh 13µM
COc1ccc(C(=O)OC(C)C(=O)NC2CCCCC2C)cc1S(=O)(=O)N1CCOCC1 (configuration not stated)	G9a block 79µM (no result: Sfp inh)
O=C(Cn1c(=O)n(-c2ccc(Cl)cc2)c(=O)c2oc3ccccc3c21)Nc1ccccc1	none (no result: L3MBTL1 inh, Sfp inh)
COC(=O)c1ccccc1NC(=O)c1ccc2c(c1)OCCO2	none (no result: L3MBTL1 inh)
CCOC(=O)C1CCCN(S(=O)(=O)c2ccc3c(c2)CCN3C(=O)CC)C1 (configuration not stated)	none (no result: L3MBTL1 inh, Sfp inh)
COc1cc(Cl)c(C)cc1NC(=O)CC1Oc2ccccc2NC1=O (configuration not stated)	none (no result: L3MBTL1 inh, Sfp inh)
CN=C(Cc1ccccc1)C1=C(O)CC(C)(C)CC1=O	none
CCC(C)c1ccc(S(=O)(=O)N2CCN(C(C)CC(=O)O)CC2)cc1 (configuration not stated)	JMJD2A Tudor inh 3.55µM, G9a block 7.08µM (no result: BAZ2B inh)
CS(=O)(=O)n1nc(-c2ccco2)nc1NCc1ccccc1Cl	none (no result: L3MBTL1 inh, Sfp inh)
COCCn1nnnc1C(c1ccccc1)N1CCN(C)CC1 (configuration not stated)	JMJD2A Tudor inh inconclusive, G9a block inconclusive
COc1ccc(NC(=O)COc2ccc(-c3nn(C)c(=O)c4ccccc34)cc2)cc1	JMJD2A Tudor inh 45µM!
Cc1cccc(NC(=O)C(=O)NCC(c2cccnc2)N2CCOCC2)c1 (configuration not stated)	none (no result: L3MBTL1 inh, Sfp inh)
CCN(CC)S(=O)(=O)c1cccc(NC(=O)COC(=O)/C=C/c2ccco2)c1	G9a block 16µM, BAZ2B inh 50µM, L3MBTL1 inh inconclusive, Sfp inh 28µM
COc1ccccc1OCC(=O)Nc1cc(C(F)(F)F)ccc1-n1cncn1	G9a block 44.7µM (no result: Sfp inh)
O=C(Nc1ccccc1Cl)N1CCC2(CC1)Oc1ccccc1C(=O)N2Cc1ccc(F)cc1	none (no result: L3MBTL1 inh, Sfp inh)
CCCN1CCN(c2ncnc3sc(C(=O)Nc4c(C)cc(C)cc4C)c(C)c23)CC1	none (no result: L3MBTL1 inh, Sfp inh)
Oc1sc(C=Nc2ccccc2)c2ccccc12	Sfp inh 44.7µM
CNC(=O)c1c(NC(=O)c2cc(=O)c3ccccc3o2)sc2c1CCC2	none (no result: L3MBTL1 inh, Sfp inh)
CCCOc1ccc(/C=N/Nc2ccccc2[N+](=O)[O-])c(OCCC)c1	JMJD2A Tudor inh 14.1µM, HP1b binding inh 22.4µM, G9a block 8.91µM, BAZ2B inh 2.51µM, L3MBTL1 inh inconclusive
CN(C)c1ccc(C2CNC(c3ccc(Cl)c([N+](=O)[O-])c3)c3[nH]c4ccccc4c32)cc1 (configuration not stated)	JMJD2A Tudor inh 35µM, HP1b binding inh inconclusive, G9a block inconclusive, BAZ2B inh 10µM (no result: L3MBTL1 inh)
CCOC(=O)c1c(C)oc2c1c1c(c3ccccc32)OCN(Cc2ccccn2)C1	JMJD2A Tudor inh inconclusive, BAZ2B inh 45µM, Sfp inh inconclusive
COc1ccc(CCNC(=O)/C(C#N)=C/c2ccc(OCC(=O)NCC3CCCO3)cc2)cc1OC (configuration not stated)	none
COc1ccccc1CN(Cc1cc2c(C)ccc(C)c2[nH]c1=O)Cc1nnnn1Cc1ccco1	G9a block 13µM, Sfp inh 20µM
COc1ccc(NC(=O)C2C3C=CC(C3)C2C(=O)NCc2ccco2)c(OC)c1 (configuration not stated)	none
Cc1ccc2c(c1)c1c3n2CCN(CC#N)C3CCC1 (configuration not stated)	BAZ2B inh inconclusive
Cc1ccc(NC2=C(Cl)C(=O)OC2NC(=O)c2ccccc2)cc1 (configuration not stated)	none
